Drawing on PubChem BioAssay (EPA / NIEHS), this text covers outcome and AC50 for seven compounds.

Structures are written as SMILES. The source made the active and inactive calls. The calls were made as follows: active = hit-call score of the fitted dose curve at least 0.9, where 1 is the maximum; inactive = score below 0.9.

A short description of test [1]: BSK_4H_SRB: Viability Assessment in the BioMAP Diversity Plus: 4H Assay (AID 2283027).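 Also: cells exposed to compound for 24 h before staining.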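 As to AC50: curves fitted both ways versus DMSO so AC50 may be loss or gain.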 As to conditions: primary human endothelial cells (HUVEC). In a few lines:
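HUVEC, 24 h post-dose; 10% TCA fix, 0.1% SRB stain, A560 nm. Total protein = overt cytotoxicity, parallel to biomarker read. Bidirectional fit vs DMSO baseline.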

A short description of test [2]: BSK_BE3C_SRB: Viability Assessment in the BioMAP Diversity Plus: BE3C Assay (AID 2283028). As to conditions: primary human bronchial epithelial cells. In a few lines:
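Primary human bronchial epithelium; chemical dosing, 24 h; 10% TCA fix, 0.1% SRB stain, A560; bidirectional fit vs DMSO baseline.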

Read-out in test [3]: Thrombomodulin, THBD (gene 7056)
The experiment in a line: BSK_3C_Thrombomodulin: BioMAP Diversity Plus: 3C Assay for Thrombomodulin Biomarker Activity (AID 2283029). As to conditions: primary human endothelial cells (HUVEC); actives raise or lower the signal. In a few lines: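 Endothelial cells from umbilical vein are dosed with test chemical and incubated 24 h. Thrombomodulin is then quantified by ELISA, with DMSO serving as negative control and activity baseline.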

Read-out in test [4]: Urokinase-type plasminogen activator receptor (uPAR), PLAUR (gene 5329)
The experiment in a line: BSK_4H_uPAR: BioMAP Diversity Plus: 4H Assay for Urokinase-type plasminogen activator receptor (uPAR) Biomarker Activity (AID 2283030). As to conditions: primary human endothelial cells (HUVEC); actives raise or lower the signal. In a few lines: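 HUVEC, 24 h post-dose; uPAR by ELISA; bidirectional fit vs DMSO baseline.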

Read-out in test [5]: Vascular endothelial growth factor receptor 2 (Homo sapiens) (UniProt P35968)
In words: BSK_4H_VEGFRII: BioMAP Diversity Plus: 4H Assay for Vascular endothelial growth factor receptor 2 (VEGFR2) Biomarker Activity (AID 2283031). As to conditions: primary human endothelial cells (HUVEC); actives raise or lower the signal. In a few lines: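 HUVEC (human primary), 4H system; 24 h post-dose; VEGFRII by ELISA; bidirectional curve fit vs DMSO baseline; gain or loss of signal scored.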

Read-out in test [6]: Human Leukocyte Antigen - DR isotype (HLADR), HLA-DRA (gene 3122)
In words: BSK_BE3C_HLADR: BioMAP Diversity Plus: BE3C Assay for Human Leukocyte Antigen - DR isotype (HLADR) Biomarker Activity (AID 2283032). The following applies: primary human bronchial epithelial cells; actives raise or lower the signal. In a few lines: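 Chemicals are dosed onto BE3C bronchial epithelial cultures of human origin and left 24 h. HLA-DR is then measured by ELISA, and the endpoint is fitted in both directions using DMSO as the activity baseline.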

Read-out in test [7]: Vascular cell adhesion molecule 1 (VCAM1), VCAM1 (gene 7412)
In words: BSK_4H_VCAM1: BioMAP Diversity Plus: 4H Assay for Vascular cell adhesion molecule 1 (VCAM1) Biomarker Activity (AID 2283033).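 As to outcome: cell-surface VCAM-1 protein measured by ELISA.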 As to conditions: primary human endothelial cells (HUVEC); actives raise or lower the signal. In a few lines:
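Chemicals are added to primary human umbilical vein endothelial cells. After 24 h, VCAM-1 levels are measured by ELISA. Values come from bidirectional fitting referenced to DMSO.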

Read-out in test [8]: Interferon-gamma inducible Protein 10 (IP10), CXCL10 (gene 3627)
In words: BSK_BE3C_IP10: BioMAP Diversity Plus: BE3C Assay for Interferon-gamma inducible Protein 10 (IP10) Biomarker Activity (AID 2283034). The following applies: primary human bronchial epithelial cells; actives raise or lower the signal. In a few lines: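 IP-10 quantified by ELISA serves as the endpoint. Cells: primary human bronchial epithelium, read 24 h after compound addition. Activity is derived by bidirectional fitting with DMSO as negative control.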

Read-out in test [9]: Monokine induced gamma interferon (MIG), CXCL9 (gene 4283)
The experiment in a line: BSK_BE3C_MIG: BioMAP Diversity Plus: BE3C Assay for Monokine induced gamma interferon (MIG) Biomarker Activity (AID 2283035). As to conditions: primary human bronchial epithelial cells; actives raise or lower the signal. In a few lines:
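Dose cells (human primary bronchial epithelial), incubate 24 h, quantify MIG by ELISA, then fit concentration–response in both directions relative to DMSO control.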

Read-out in test [10]: Transforming growth factor beta 1 (TGFb1), TGFB1 (gene 7040)
The experiment in a line: BSK_BE3C_TGFb1: BioMAP Diversity Plus: BE3C Assay for Transforming growth factor beta 1 (TGFb1) Biomarker Activity (AID 2283036;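 also: TGF-b1 protein level measured by ELISA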). The following applies: primary human bronchial epithelial cells; actives raise or lower the signal. In a few lines: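 Bronchial epithelial primary cells are treated with test chemical, then TGF-b1 is quantified by ELISA after 24 hours. Values derive from bidirectional fitting against DMSO, with cytotoxicity checked by SRB staining in parallel cultures.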

Read-out in test [11]: Plasminogen activator inhibitor-1 (PAI1), SERPINE1 (gene 5054)
In words: BSK_BE3C_PAI1: BioMAP Diversity Plus: BE3C Assay for Plasminogen activator inhibitor-1 (PAI1) Biomarker Activity (AID 2283037). The following applies: primary human bronchial epithelial cells; actives raise or lower the signal. In a few lines: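 Values derive from bidirectional fitting against DMSO baseline of PAI-1 levels, measured by ELISA in human bronchial epithelial cells 24 h after compound addition.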

Read-out in test [12]: urokinase plasminogen activator (uPA), PLAU (gene 5328)
The experiment in a line: BSK_BE3C_uPA: BioMAP Diversity Plus: BE3C Assay for urokinase plasminogen activator (uPA) Biomarker Activity (AID 2283038).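 Also: uPA protein level quantified by ELISA in cell cultures; uPA read one day after compound addition.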 As to conditions: primary human bronchial epithelial cells; actives raise or lower the signal. In a few lines: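 ELISA read-out of uPA in human lung primary bronchial epithelial cultures, 24 h post-dosing. Gain or loss of signal fitted bidirectionally relative to DMSO baseline; cytotoxicity checked in parallel cultures via SRB total protein stain.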

Read-out in test [13]: Urokinase-type plasminogen activator receptor (uPAR), PLAUR (gene 5329)
In words: BSK_BE3C_uPAR: BioMAP Diversity Plus: BE3C Assay for Urokinase-type plasminogen activator receptor (uPAR) Biomarker Activity (AID 2283039).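 Also: uPAR protein level measured by ELISA on the cells; cells exposed to compound for one day before measurement.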 As to conditions: primary human bronchial epithelial cells; actives raise or lower the signal. In a few lines:
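Steps: dose human primary bronchial epithelial cells, incubate 24 h, measure uPAR by ELISA, then fit gain- or loss-of-signal response bidirectionally relative to DMSO.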

Read-out in test [14]: Interleukin-6 (IL6), IL6 (gene 3569)
The experiment in a line: BSK_CASM3C_IL6: BioMAP Diversity Plus: CASM3C Assay for Interleukin-6 (IL6) Biomarker Activity for (AID 2283040). As to conditions: primary human coronary artery smooth muscle cells; actives raise or lower the signal.

Read-out in test [15]: Tissue plasminogen activator (tPA), PLAT (gene 5327)
In words: BSK_BE3C_tPA: BioMAP Diversity Plus: BE3C Assay for Tissue plasminogen activator (tPA) Biomarker Activity (AID 2283041).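 Also: tPA level quantified by ELISA one day after compound addition.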 The following applies: primary human bronchial epithelial cells; actives raise or lower the signal. In a few lines: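 Gain- or loss-of-signal in tPA, measured by ELISA, derived by bidirectional fitting against DMSO. Cells: human primary bronchial epithelial; read at 24 h after chemical dosing.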

Read-out in test [16]: Interleukin-8 (IL8), CXCL8 (gene 3576)
In words: BSK_CASM3C_IL8: BioMAP Diversity Plus: CASM3C Assay for Interleukin-8 (IL8) Biomarker Activity (AID 2283042).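 Also: IL-8 protein level quantified by ELISA.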 As to conditions: primary human coronary artery smooth muscle cells; actives raise or lower the signal.

Read-out in test [17]: Human Leukocyte Antigen - DR isotype (HLADR), HLA-DRA (gene 3122)
The experiment in a line: BSK_CASM3C_HLADR: BioMAP Diversity Plus: CASM3C Assay for Human Leukocyte Antigen - DR isotype (HLADR) Biomarker Activity (AID 2283043).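 Also: cell-surface HLA-DR protein level quantified by ELISA.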 The following applies: primary human coronary artery smooth muscle cells; actives raise or lower the signal.

Read-out in test [18]: Macrophage colony-stimulating factor (MCSF), CSF1 (gene 1435)
The experiment in a line: BSK_CASM3C_MCSF: BioMAP Diversity Plus: CASM3C Assay for Macrophage colony-stimulating factor (MCSF) Biomarker Activity (AID 2283044).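 Also: M-CSF protein amount quantified by ELISA after 24 h exposure.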 As to conditions: primary human coronary artery smooth muscle cells; actives raise or lower the signal.

Read-out in test [19]: Low-density lipoprotein receptor (LDLR), LDLR (gene 3949)
The experiment in a line: BSK_CASM3C_LDLR: BioMAP Diversity Plus: CASM3C Assay for Low-density lipoprotein receptor (LDLR) Biomarker Activity (AID 2283045).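 Also: LDLR protein level on the cell surface quantified by ELISA.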 As to conditions: primary human coronary artery smooth muscle cells; actives raise or lower the signal.

Read-out in test [20]: Monocyte Chemoattractant Protein-1 (MCP1), CCL2 (gene 6347)
In words: BSK_CASM3C_MCP1: BioMAP Diversity Plus: CASM3C Assay for Monocyte Chemoattractant Protein-1 (MCP1) Biomarker Activity (AID 2283046).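 Also: MCP-1 level quantified by ELISA 24 h after dosing.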 As to conditions: primary human coronary artery smooth muscle cells; actives raise or lower the signal.

For `CC(C)(O)c1ccc(CNC(=O)c2cccnc2Oc2ccc(F)cc2)cc1`, the outcome in [1], in test [2], in test [3], in test [4], in test [5] and in test [6] was inactive. Besides, the result in [7], in test [8], in [9], in test [10], in test [11] and in test [12] was inactive. In addition, the result in test [13], in [14], in test [15], in [16], in test [18] and in test [19] was inactive. Moreover, the result in test [20] was inactive. Further, in test [17], the AC50 (usually the midpoint of the concentration-response curve, whichever way the signal moves) was 2.12 µM (active).

With `Oc1ccccc1O`, the AC50 in test [1] was 5.94 µM (active); in test [7] it was 5.53 µM (active); in [17] it was 10.4 µM (active); in test [18] it was 3.97 µM (active). For the same compound, the outcome in [2], in [3], in [4], in [5], in [6] and in test [8] was inactive. Also, the outcome in [9], in test [10], in [11], in test [12], in test [13] and in test [14] was inactive. Moreover, the result in test [15], in test [16], in test [19] and in [20] was inactive.

For `COC(=O)CCC(=O)OC`, the outcome in test [1], in test [2], in [3], in test [4], in test [5] and in test [6] was inactive. For the same compound, the outcome in [7], in [8], in [9], in [10], in test [11] and in [12] was inactive. Moreover, the result in test [13], in [14], in test [15], in [16], in test [17] and in test [18] was inactive. The result in test [19] and in test [20] was inactive.

Regarding `O=C(O)c1[nH]n(-c2ccc(S(=O)(=O)O)cc2)c(=O)c1N=Nc1ccc(S(=O)(=O)O)cc1`, the result in [1], in [2], in test [3], in test [4], in test [5] and in test [6] was inactive. Also, the outcome in test [7], in [8], in test [9], in test [10], in test [11] and in [12] was inactive. Moreover, the result in test [13], in [14], in test [15], in [16], in test [17] and in test [18] was inactive. In addition, the outcome in test [19] and in test [20] was inactive.

`CCC(C)N(C)C(=O)c1cc2ccccc2c(-c2ccccc2Cl)n1` (stereo not drawn): the outcome in test [1], in [2], in [3], in [4], in [5] and in test [6] was inactive. Further, the outcome in test [7], in test [8], in [9], in [10], in test [11] and in [12] was inactive. In addition, the result in [13], in test [14], in test [15], in test [16], in [17] and in test [18] was inactive. Also, the result in test [19] and in test [20] was inactive.

With `OCC(O)CO`, the result in test [1], in [2], in [3], in test [4], in [5] and in test [7] was inactive. Further, the outcome in test [8], in test [9], in [10], in [11], in [12] and in test [13] was inactive. The result in [14], in [15], in test [16], in [17], in [18] and in [19] was inactive. In test [20], the outcome was inactive.

On to `Nc1nc(=S)c2[nH]cnc2[nH]1`, for which the result in test [1], in [2], in test [3], in test [4], in test [5] and in [6] was inactive. The outcome in test [8], in test [9], in test [10], in [11], in test [12] and in [13] was inactive. Also, the result in test [14], in [15], in [16], in test [17], in test [18] and in test [20] was inactive. The AC50 in test [19] is 3.72 µM (active).
